Assay outcomes as filed in PubChem.
Only some compounds are listed: those with a hit (about 7.4% of all), similar ones and a draw of the others.
Luciferase inh: Photinus pyralis luciferase inhibition. AID 1347043. actives 2.5% (n = 76,000). Potency, µM (doses to about 115 µM), hits mostly inhibitors. P08659. purified P. pyralis luciferase, luminescence, biochemical; further: nearly all actives have a fitted effect of over 65% in size
Target sequence (P08659 whole entry, looked up): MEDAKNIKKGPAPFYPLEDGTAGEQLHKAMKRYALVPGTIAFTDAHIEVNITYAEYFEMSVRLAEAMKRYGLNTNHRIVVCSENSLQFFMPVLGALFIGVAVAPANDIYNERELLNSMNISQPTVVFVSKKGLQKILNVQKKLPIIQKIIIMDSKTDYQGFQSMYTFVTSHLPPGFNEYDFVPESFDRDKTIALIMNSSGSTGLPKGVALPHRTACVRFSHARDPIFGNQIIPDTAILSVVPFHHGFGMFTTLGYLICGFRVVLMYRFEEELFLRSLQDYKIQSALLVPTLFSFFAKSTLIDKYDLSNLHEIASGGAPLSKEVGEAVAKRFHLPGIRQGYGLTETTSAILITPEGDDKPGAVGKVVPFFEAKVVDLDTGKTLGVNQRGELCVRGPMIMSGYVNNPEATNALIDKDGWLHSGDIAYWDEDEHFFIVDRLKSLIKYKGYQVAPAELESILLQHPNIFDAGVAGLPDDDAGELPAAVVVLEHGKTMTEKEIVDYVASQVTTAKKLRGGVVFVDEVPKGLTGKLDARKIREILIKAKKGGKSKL
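Purified 10nM P. pyralis luciferase with 10uM D-luciferin and 10uM ATP in 50mM Tris acetate pH 7.5, 10mM Mg acetate, 0.01% Tween-20, 0.05% BSA. qHTS titration; luminescence read by CCD imager.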
NPR1 antag: human Npr1 receptor antagonism; actives 1.6% (n = 76,000); HEK293 hNpr1 GloSensor cGMP, ANP-stimulated luminescence; Potency, µM (titrated, usually from 46.3 µM), for inactives: at the highest dose activity change, negative = inhibition, hits mostly inhibitors; AID 1347048; calls by dose curve; further: nearly all actives have a fitted effect of over 60% in size
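Compound pre-incubated 30 min at room temperature on GloSensor-loaded HEK293 cells stably carrying hNpr1 and the pGS-40F cGMP biosensor. Stimulation uses hNppA at 0.1 nM final; luminescence is taken at baseline and 20 min post-agonist.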
3T3 cytotox: kills NIH 3T3 cells; NIH 3T3 viability, CellTiter-Glo ATP luminescence, 48-72 h; Potency, µM (titrated, usually from 96.7 µM), for inactives: top-dose activity change, negative = cytotoxicity, hits mostly inhibitors; actives 4.3% (n = 94,000); further: nearly all actives have a fitted effect of over 55% in size
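Cells were seeded at 400 per well, treated with pin-transferred compound, and kept 48 or 72 hr at 37 °C before CellTiter-Glo addition and luminescence imaging of cellular ATP.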
HEK cytotox: HEK 293 cell cytotoxicity | HEK 293 viability, ATP luminescence (CellTiter-Glo), 48-72 h | Potency, µM (highest dose often 115 µM), for inactives: top-dose activity change, negative = cytotoxicity, hits mostly inhibitors | actives 6.6% (n = 94,000) | AID 1345083; further: nearly all actives have a fitted effect of over 60% in size
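HEK 293 cells seeded at 250 cells/well were exposed to compound for 48 or 72 hr at 37 degree Celsius. Viability taken as ATP content by CellTiter-Glo luminescence.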
HEK293 viab: cell viability loss counter-screen | actives 0.12% (n = 150,000) | Potency, µM (series often up to 57.1 µM), for inactives: at the top dose activity change, negative = cytotoxicity, usual class: cytotoxic | HEK-293-SNCA-luc viability, GF-AFC fluorescence, 24 h;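 further: 0% = DMSO-treated cells and -100% = medium-only wells without cells; nearly all actives have a fitted effect of over 30% in size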
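Cytotoxicity counterscreen: after 24 h compound treatment of genome-edited SNCA-luciferase HEK-293 cells, live-cell protease substrate GF-AFC read by fluorescence after 30 min; activity scaled between DMSO (0%) and medium-only (-100%), curves Hill-fitted.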
SNCA expr inhib: reduces expression of the alpha-synuclein gene. HEK-293 SNCA-luciferase knock-in, luminescence, 24 h. Potency, µM (top dose mostly 57.2 µM), for inactives: at the top dose activity change, negative = inhibition, actives largely listed as inhibitors. actives 0.17% (n = 140,000);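 further: plate controls were DMSO cells for no effect and cell-free wells for full effect; nearly all actives have a fitted effect of over 45% in size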
* hit, by the source's call; [ ] = another dose, or the depositor's remark. Unless noted, the call rests on the fitted dose curve; in most records, active means well fitted curve in the direction sought with a large enough effect; inconclusive means small, poorly fitted or top-dose-only effect, or another doubt; inactive means no such curve, though single readings can be large; an effect the other way counts as inactive or inconclusive. Unless noted, on the % scale 0 is the no-effect control and ±100 the full control effect; potency means the concentration at half of the fitted maximal effect.

Results for c1ccc(CN2CCCCC2c2nc(CCOCC3CCCC3)no2)nc1 (stereo unspecified) ?
Luciferase inh: inactive; NPR1 antag: 5%; 3T3 cytotox: inconclusive; HEK cytotox: inconclusive; HEK293 viab: 4%[12.5 µM]; SNCA expr inhib: 22µM*

Results for COC(=O)c1cccc(NC(=O)c2ccc3c(c2)N(C)C2CCCCCN2C3=O)c1 (stereo unspecified) ?
Luciferase inh: inconclusive; NPR1 antag: inconclusive; 3T3 cytotox: 45µM*; HEK cytotox: inconclusive; HEK293 viab: 11%[12.5 µM]; SNCA expr inhib: -20%

How did Cc1nn(-c2ccccc2)c(Oc2ccccc2)c1CCC(=O)NCC1CCCO1 (stereo unspecified) do in these assays?
Luciferase inh: inactive; NPR1 antag: -13%; 3T3 cytotox: inconclusive; HEK cytotox: inconclusive; HEK293 viab: -15%; SNCA expr inhib: -18%

How did Cc1nc(-c2ccc(C)c(N3CCN(C(=O)Nc4ccccc4C(F)(F)F)CC3)c2)no1 do in these assays?
HEK293 viab: 1%; SNCA expr inhib: -23%

What do the screens show for `CC1=C[C@@H](CN2CCN(C)CC2)[C@H](C(C)C)C[C@H]1Cc1nnc(-c2ccc(N(C)C)cc2)o1`?
Luciferase inh: inactive; NPR1 antag: 2%; 3T3 cytotox: 40µM*; HEK cytotox: 22µM*; HEK293 viab: inconclusive; SNCA expr inhib: -16%

How did Cc1nn(C)c(C)c1S(=O)(=O)N1CCCC(C(=O)N2CCCn3nc(-c4ccc(F)cc4)cc3C2)C1 (stereo unspecified) do in these assays?
3T3 cytotox: inconclusive; HEK cytotox: 32µM*; HEK293 viab: -30%; SNCA expr inhib: -12%

How did COc1ccc(N2CCN(c3nc(C(=O)N4CCC(C)CC4)cs3)CC2)cc1 do in these assays?
Luciferase inh: inconclusive; NPR1 antag: inconclusive; 3T3 cytotox: 40µM*; HEK cytotox: 40µM*; HEK293 viab: -19%; SNCA expr inhib: 21%

Results for COc1ccc(C(=O)N2CCCn3nc(C)c(-c4ccccc4Oc4ccccc4)c32)cn1 ?
Luciferase inh: inactive; NPR1 antag: -24%[70.6 µM]; 3T3 cytotox: inconclusive; HEK cytotox: inconclusive; HEK293 viab: inconclusive; SNCA expr inhib: inconclusive

Results for COc1ccc([C@H]2C[C@@H](O)[C@@H](O)[C@@H]2NS(=O)(=O)c2ccc(C(F)(F)F)cc2)cc1 ?
Luciferase inh: inactive; NPR1 antag: 2%[70.6 µM]; 3T3 cytotox: -28%[174 µM]; HEK cytotox: 100µM*; HEK293 viab: 5%[87.6 µM]; SNCA expr inhib: -2%[87.6 µM]

What do the screens show for `COc1cc(O)c2c(c1)/C=C/C[C@H](O)[C@H](O)C(=O)/C=C\C[C@H](C)OC2=O`?
HEK293 viab: 24µM*

What do the screens show for `COc1cccc(NC(=O)[C@@H]2C[C@@H](c3ccc(F)cc3)N(Cc3ccccc3)C2)c1`?
Luciferase inh: inactive; NPR1 antag: inconclusive; 3T3 cytotox: 32µM*; HEK cytotox: inconclusive; HEK293 viab: -28%[87.6 µM]; SNCA expr inhib: -36%[87.6 µM]

What do the screens show for `CCN1CCCC12Cc1ccccc1CN(C(=O)c1ccccc1)C2` (stereo unspecified)?
3T3 cytotox: inconclusive; HEK cytotox: inconclusive; HEK293 viab: -16%; SNCA expr inhib: -18%

Results for COc1ccc(CC(=O)NC2CCN(C(=O)c3ccc(-c4ccccc4OC)cc3)CC2)cc1 ?
3T3 cytotox: 40µM*; HEK cytotox: inconclusive; HEK293 viab: -2%[12.5 µM]; SNCA expr inhib: -9%

How did COc1cc(O)c2c(c1)C1=CC(O)C(O)CC1(C)OC2=O (stereo unspecified) do in these assays?
HEK293 viab: 1%

How did Cc1ccc(-c2cccc(CN3CCCC3C(=O)NC(C)C)c2)cc1Cl (stereo unspecified) do in these assays?
3T3 cytotox: 22µM*; HEK cytotox: 22µM*

What do the screens show for `CC(C)CCN(C)Cc1cccc(C(F)(F)F)c1`?
3T3 cytotox: -13%[138 µM]; HEK cytotox: 4%[172 µM]; HEK293 viab: 1%[87.6 µM]; SNCA expr inhib: -14%[87.6 µM]

Results for COCCC1(NS(=O)(=O)c2ccccc2)CCN(S(C)(=O)=O)CC1 ?
Luciferase inh: inactive; NPR1 antag: 4%; 3T3 cytotox: 4%; HEK cytotox: 0%; HEK293 viab: 0%; SNCA expr inhib: 1%

Results for CCOC(=O)[C@@H]1[C@@H](OC(N)=O)C(=O)N(C(C)C)C12CCN(S(=O)(=O)c1ccccc1)CC2 ?
3T3 cytotox: inconclusive; HEK cytotox: 2%

What do the screens show for `COc1ccc(OC)c(CN2CCNc3cnc(OCc4cccnc4)cc3C2)c1`?
Luciferase inh: inactive; NPR1 antag: -11%[70.6 µM]; 3T3 cytotox: inconclusive; HEK cytotox: inconclusive; HEK293 viab: 3%[87.6 µM]; SNCA expr inhib: 22%[87.6 µM]

What do the screens show for `CC(=O)c1cccc(S(=O)(=O)NCCc2csc3nc(-c4ccc(F)cc4)nn23)c1`?
HEK293 viab: 32µM*; SNCA expr inhib: -12%

How did O=c1[nH]c(C2CCN(CC3CCCC3)CC2)nc2ccc(F)cc12 do in these assays?
Luciferase inh: inactive; NPR1 antag: 11%; 3T3 cytotox: -4%; HEK cytotox: -14%; HEK293 viab: 6%; SNCA expr inhib: inconclusive

What do the screens show for `CCNC(=O)[C@@H]1C[C@H](NC(=O)c2cccc(-c3ccc(F)cc3)c2)CN1C`?
Luciferase inh: 35µM*; NPR1 antag: 1%; 3T3 cytotox: -28%; HEK cytotox: inconclusive; HEK293 viab: 1%; SNCA expr inhib: 119%

What do the screens show for `O=C(C1CCCCN1Cc1ccc(-c2cccs2)cc1)N1CCN(Cc2ccccc2)CC1` (stereo unspecified)?
3T3 cytotox: 32µM*; HEK cytotox: inconclusive; HEK293 viab: 10%[12.5 µM]; SNCA expr inhib: inconclusive

How did COc1ccc(C(C)NC(=O)c2c(C)oc3ccn(Cc4cccc(F)c4)c(=O)c23)cc1 (stereo unspecified) do in these assays?
Luciferase inh: inactive; NPR1 antag: -14%; 3T3 cytotox: inconclusive; HEK cytotox: 32µM*; HEK293 viab: -15%; SNCA expr inhib: inconclusive

How did COc1cc(-c2cc(C)c3cccc(OC)c3n2)cc2c1OCCN(C(=O)CCN)C2 do in these assays?
Luciferase inh: inactive; NPR1 antag: 0%; 3T3 cytotox: 89µM*; HEK cytotox: inconclusive; HEK293 viab: 8%; SNCA expr inhib: 7%

How did COc1cc(C(=O)NCC(c2cccnc2)N2CCc3ccccc3C2)cc(OC)c1OC (stereo unspecified) do in these assays?
HEK293 viab: 0%; SNCA expr inhib: 13%

Results for COc1cc(-c2cc3c(nc2-c2ccccc2)nc(C(=O)NCCN(C)C)n3C)ccn1 ?
Luciferase inh: inactive; NPR1 antag: -6%[70.6 µM]; 3T3 cytotox: inconclusive; HEK cytotox: inconclusive; HEK293 viab: -12%[87.6 µM]; SNCA expr inhib: 18%[87.6 µM]

Results for CC(C)NC(=O)C1CCCN(Cc2cccc(-c3ccsc3)c2)C1 (stereo unspecified) ?
3T3 cytotox: inconclusive; HEK cytotox: 45µM*
